Drawing on the supplement of paper PMC9950053, this text covers startle for 11 molecules.

Where a name gives a salt, the structure may show the parent alone.

The test system of the assay is Danio rerio larvae (5 dpf). As to the kind of experiment: startle (activity period 16 minus period 15, 20-s interval sound) minus DMSO control (percentage points); higher = stronger startle response than DMSO larvae. The note with it: 10 µM; exposure time: 3 h pre-incubation + 3 h imaging. How it is done: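 Wild-type 5 dpf zebrafish larvae (n=48 per drug, 96-well plates, 28.5 °C) were exposed to Tocris FDA-approved library compounds at 10 µM (0.1% DMSO) for 3 h before and 3 h during imaging. Images were taken every 6 s during visual (moving coloured lines) and acoustic stimuli, and larvae were tracked with the DeepLabCut-based Z-LaP Tracker. Each behavioural measure is the treated-group mean minus the DMSO vehicle control mean (n=844), in percentage points. This mapping covers compounds with 4-character plate codes.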
Consider `C=CCN1C[C@H](C(=O)N(CCCN(C)C)C(=O)NCC)C[C@@H]2c3cccc4[nH]cc(c34)C[C@H]21` [Cabergoline], for which the startle was -9.97. Next, `C=C1C[C@@H]2[C@H](CC[C@]3(C)C(=O)CC[C@@H]23)[C@@]2(C)C=CC(=O)C=C12` [Exemestane]: 1.86; `CC[C@@H](C(N)=O)N1CCCC1=O` [Levetiracetam]: 1.63. For the molecule `CC(O)(CS(=O)(=O)c1ccc(F)cc1)C(=O)Nc1ccc(C#N)c(C(F)(F)F)c1` (stereo unspecified) [Bicalutamide], the startle turned out to be 0.428. For `Cc1cccc([C@H](C)c2c[nH]cn2)c1C` [Dexmedetomidine hydrochloride], the startle was determined as 9.98. The result for `CCN(C)C(=O)Oc1cccc([C@H](C)N(C)C)c1` [Rivastigmine tartrate] reads 5.22; that for `COc1cc2c(cc1OC)C1CC(=O)C(CC(C)C)CN1CC2` (stereo unspecified) [Tetrabenazine], -4.98; that for `CC(C)C[C@H]1C(=O)N2CCC[C@H]2[C@]2(O)O[C@](NC(=O)[C@@H]3C=C4c5cccc6[nH]c(Br)c(c56)C[C@H]4N(C)C3)(C(C)C)C(=O)N12` [Bromocriptine mesylate], -8.86.

Regarding `CN1C[C@H](C(=O)N[C@]2(C)O[C@@]3(O)[C@@H]4CCCN4C(=O)[C@H](Cc4ccccc4)N3C2=O)C[C@@H]2c3cccc4[nH]cc(c34)C[C@H]21` [Dihydroergotamine mesylate], the startle was found to be 6.26. The result for `N[C@@H]1C[C@H]1c1ccccc1` [Tranylcypromine hydrochloride] reads -9.63.

Consider `O=c1[nH]c2ccccc2n1C1CCN(CCCC(c2ccc(F)cc2)c2ccc(F)cc2)CC1` [Pimozide], for which the startle worked out at 0.33.
